DAX1 inh-1 – DAX1 (NR0B1) inhibitors on StAR promoter, primary screen, cell-based, luminescence, SF-1 (NR5A1), full-length DAX-1; HEK293T StAR-luciferase reporter, SF-1/DAX-1 repression relief; inhibition, % at 6.8 µM; 370,000 tested, 1.1% active;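 active means inhibition above the mean over all tested compounds plus 3 SD, cut at about 3.6% in these data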;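 further: 0% = DAX-1 cells with DMSO and 100% = cells lacking DAX-1 with DMSO; higher inhibition means more luminescence from relief of DAX-1 repression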
NR1D1 modulator – modulators of Rev-erb alpha DNA binding, primary screen, biochemical, FITC-DNA, fluorescence polarization, uHTS; activity, % at 10 µM; Rev-erbα–FITC-DNA binding, 90 min; 370,000 tested, 0.79% active; AID 1259318, 2017;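 active means activity above about 14%, limit read from the data; passing the limit was not always enough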;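 further: 0% = DMSO wells with 35 nM protein and 100% = DMSO wells with 750 nM protein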
DAX1 inh-2 – DAX1 (NR0B1) inhibitors, primary screen, cell-based, HEK293, Gal4-DAX1, luciferase luminescence; Nuclear receptor subfamily 0 group B member 1 (Homo sapiens), P51843; HEK293 Gal4-DAX1 luciferase reporter; inhibition, % at 6.75 µM; 340,000 tested, 0.99% active; AID 504766, 2011;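 active means inhibition above the mean over all tested compounds plus 3 SD, cut at about 4.2% in these data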;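 further: 0% = DAX1-transfected cells with DMSO and 100% = empty-vector control cells with DMSO; inhibition shows as a rise in luminescence from relieved DAX1 repression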
hcDAF12 agonist – H. contortus DAF-12 nuclear receptor activators, primary screen, cell-based, luminescence, HEK293, lit1-tk-luc reporter | HEK293 hcDAF-12 lit1-tk-luc reporter; 0% DMSO, 100% Δ7-dafachronic acid | activation, % at 6.8 µM | 370,000 tested, 1.4% active;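 active means activation above the mean of all tested compounds plus 3 SD, cut at about 5.5% in these data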;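 further: 100% = response to 3 µM Δ7-dafachronic acid high control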
ssDAF-12 act – S. stercoralis DAF-12 nuclear receptor activators, primary screen, cell-based, luminescence, HEK293, GRIP1 co-expression, lit1-tk-luc. 370,000 tested, 1% active. activation, % at 6.8 µM. AID 652126, 2013. HEK293 ssDAF-12/GRIP1 lit1-tk-luc reporter; % of 3 µM dafachronic acid response;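 active means activation above the mean over all tested compounds plus 3 SD, cut at about 0.9% in these data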;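 further: 0% = DMSO-only wells and 100% = 3 µM delta7-dafachronic acid wells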
hgDAF-12 ag – H. glycines DAF-12 receptor agonists, primary screen, cell-based, luminescence, HEK293, GAL4 fusion, UAS-luciferase. Nuclear hormone receptor DAF-12 (Heterodera glycines), GAL4 fusion. HEK293 GAL4-hgDAF12 UAS-luciferase reporter, agonist luminescence; normalized to butyrate control. 370,000 tested, 1.8% active. activation, % at 6.8 µM;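 active means activation above a cutoff set at the mean of all screened compounds plus 3 SD, cut at about 10% in these data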;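 further: 0% = DMSO wells and 100% = sodium butyrate wells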
Numbers without * were called inactive; · = no result shown. Rows were chosen to be rich in hits. Some 4.8% of all compounds tested hit in one or more screens of this group.

SMILES	DAX1 inh-1	NR1D1 modulator	DAX1 inh-2	hcDAF12 agonist	ssDAF-12 act	hgDAF-12 ag
O=C(NNC(=O)c1ccccc1O)c1ccc(Br)cc1	0.1	-1.5	7.4*	-1.3	-1.5	5.1
COC(=O)[C@]12C[C@H](CC(=O)N3CCCCC3)C(=O)N(Cc3cccc4ccccc34)C1=C[C@H](C1CCCC1)O[C@@H]2C	-0.9	-4.6	·	-4.2	-1.9	-6.0
Cc1ccc(CNc2ccc3c(c2)ncn3C(C)(C)C)cc1	4.1*	5.2	6.6*	5.3	0.6	9.3
CCCCNS(=O)(=O)/C=C/c1ccc(F)cc1CNC(=O)OC(C)(C)C	-1.0	-8.8	·	-2.1	-1.9	-0.9
CCN(CC)C(=O)c1oc(=O)c2ccccc2c1-c1ccc(C)cc1	-1.4	-1.6	·	-2.6	-1.4	0.2
Cn1cccc([N+](=O)[O-])c1=O	0.8	-3.6	-0.6	0.1	-0.7	1.2
Cn1c2ccccc2c2nnc(NN)nc21	0.6	-2.6	1.3	5.7*	-0.3	2.0
O=[N+]([O-])CC(c1ccccc1)c1c[nH]c2ccccc12 (stereo not given)	-0.2	1.3	·	2.6	1.1*	0.4
O=C(Nc1ccc2[nH]ccc2c1)c1cccs1	2.4	3.0	-1.2	1.9	0.4	10.6*
COC(=O)[C@]12C[C@H](CC(=O)N3CCCC3)C(=O)N(Cc3ccco3)C1=C[C@H](C(C)(C)C)O[C@@H]2C	-1.1	-8.4	·	-1.2	-2.3	-0.4
N#C/C(=C\c1ccccc1C(=O)O)c1nc2ccccc2[nH]1	0.0	-2.0	4.4*	3.3	-0.3	3.7
c1ccc2c(c1)COc1c3ncccc3nn1-2	2.3	5.3	1.4	1.6	0.0	13.0*
Cc1ccccc1-c1nc(-c2ccccn2)no1	1.4	-6.0	-2.6	5.2	-0.7	-2.6
COc1ccc(CN(C)C(=O)Cc2c[nH]c3ccccc23)cc1	-0.6	7.9	-0.7	6.1*	0.5	0.8
COc1ccccc1C1C(C(N)=O)=C(C)Nc2ncnn21 (stereo not given)	0.2	-2.4	6.7*	0.2	-1.4	1.3
COC(=O)[C@H]1C[C@@]2(N3CCCCC3)c3ccccc3N(C(=O)OC(C)(C)C)[C@H]2N1C(=O)OC(C)(C)C	-0.7	-12.0	·	-0.6	-1.2	-2.1
O=C(CN1C(=O)CSc2ccc(S(=O)(=O)N3CCOCC3)cc21)NCCCN1CCCCC1	-0.5	1.7	0.0	-1.1	-1.3	0.4
COC(=O)C1=C(C)N(C)C(=NCc2ccc3c(c2)OCO3)NC1c1cccc(Cl)c1 (stereo not given)	0.4	-7.0	·	-0.6	-1.4	-1.2
O=c1[nH]c(/C=C/c2ccc(Br)cc2)nc2ccccc12	0.8	5.8	2.7	1.2	-0.5	5.7
COCc1nnc(NC(C)=O)s1	0.1	6.9	5.5*	1.7	-0.5	2.1
CCN(CC)CCNc1ncnc2c1sc1nc(N3CCOCC3)c3c(c12)CC(C)(C)SC3	0.4	12.8	-0.5	-2.1	1.1*	-1.1
Cc1cc(C)nc(Nc2n[nH]c(-c3ccccc3C)n2)n1	2.2	-0.7	4.6*	-0.2	-1.0	6.2
O=C(Nc1nc2ccccc2n1CCOc1ccccc1)c1ccco1	-1.2	1.0	-0.8	-2.2	-1.2	1.3
O=C(O)Cc1c[nH]c2ccccc12	0.2	-4.7	0.6	3.2	-0.7	-3.6
Cc1ccc2nc(SCC(=O)Nc3cc([N+](=O)[O-])ccc3F)[nH]c2c1	0.1	1.1	1.5	6.1*	-0.7	1.0
O=C(c1c(F)cccc1F)N1CCC(Oc2cccnc2)CC1	0.1	-1.1	·	-3.0	-1.6	-1.7
